Records with an inconclusive call do not appear. Values without a mark were called inactive. Active and inactive are the calls of the source. Unless noted, calls follow the shape of the dose curve; as a rule, active = well fitted cell-killing curve with a large enough effect in the repeat runs; inconclusive = weak or mixed curves, or effect the other way; inactive = no such curve, though single readings can be large or run the other way.
% is scaled to controls: 0 for no effect and ±100 for the full control effect.

Bile acid receptor (Homo sapiens), sequence (Q96RI1 whole entry, looked up): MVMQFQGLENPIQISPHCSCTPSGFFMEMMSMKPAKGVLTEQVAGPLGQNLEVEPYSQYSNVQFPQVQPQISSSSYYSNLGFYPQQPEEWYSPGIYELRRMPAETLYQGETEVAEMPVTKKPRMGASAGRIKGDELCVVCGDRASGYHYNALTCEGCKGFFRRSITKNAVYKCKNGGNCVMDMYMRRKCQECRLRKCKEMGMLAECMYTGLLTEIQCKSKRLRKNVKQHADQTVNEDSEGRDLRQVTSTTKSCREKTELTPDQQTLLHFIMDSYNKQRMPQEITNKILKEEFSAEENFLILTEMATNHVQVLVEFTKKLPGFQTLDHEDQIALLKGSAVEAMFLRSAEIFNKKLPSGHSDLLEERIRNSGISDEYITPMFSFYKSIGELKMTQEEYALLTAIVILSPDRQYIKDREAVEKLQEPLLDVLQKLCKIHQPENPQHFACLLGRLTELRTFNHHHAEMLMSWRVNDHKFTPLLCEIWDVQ

The first assay deals with Bile acid receptor (Homo sapiens) (UniProt Q96RI1). Nature of the assay: qHTS assay to identify small molecule antagonists of the farnesoid-X-receptor (FXR) signaling pathway (AID 743217; active = well fitted inhibition curve with a large enough effect in the signal ratio in the repeat runs, not every such curve was filed as active; the % refers to the signal ratio). The following applies: HEK293T FXR-UAS-bla, beta-lactamase ratio, CDCA-stimulated, 16 h; series mostly up to 62.6 µM. A digest of the protocol:
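Read-out: beta-lactamase FRET fluorescence (LiveBLAzer B/G substrate, 2 h, room temperature) in GeneBLAzer FXR-UAS-bla HEK 293T cells. Compounds were co-dosed with 50 uM chenodeoxycholic acid (final) and incubated 16 h at 37 °C.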
(qHTS replaces the single test concentration by a dilution series.)
Take `COC(=O)c1cccc(Cl)c1`: the outcome was inactive.
As to `COc1c2occc2c(OC)c2c(=O)cc(C)oc12`, the result was inactive.
Same read-out and setting: the same measure for `CCC(=O)CC`: “inactive”; for `C/C(=C1\CCOC(=O)S1)N(C=O)Cc1cnc(C)nc1N`: “inactive”.

Tested on in a further assay: not listed separately
Description: qHTS assay to identify small molecule agonists of the farnesoid-X-receptor (FXR) signaling pathway - cell viability counter screen (AID 743218). Also: nearly all actives have a fitted effect of over 45% in size. The following applies: FXR-bla HEK293T viability, CellTiter-Glo luminescence, 16 h; series mostly up to 62.6 µM. In short, it runs like this:
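Luminescence from CellTiter-Glo, read after 30 min at RT, reports viability of GeneBLAzer FXR-UAS-bla HEK 293T cells treated 16 h with compounds in the wells used for the beta-lactamase reporter.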
Turning to `O=C(O)CNC(=O)CNC(=O)CNC(=O)CSC(=O)c1ccccc1`, the molecule was classed as inactive.
For `C=C(C)[C@@H]1CC=C(C)CC1`, the outcome was inactive.
`[O]=[Mo](=[O])=[O]`: the result was inactive.
Turning to `CC(C)CO`, the outcome was inactive.
`C=C(C)c1cccc(C(C)(C)N=C=O)c1`: the call was inactive.
As for `O=C=NCC1CCCC(CN=C=O)C1` (centres undefined), the molecule was classed as inactive.
Take `COS(=O)(=O)O`: the outcome was inactive.
With `CCCC(CC)c1ccccc1` (centres undefined), the outcome was inactive.
With `Cc1cc(C)c(C(=O)O)c(C)c1`, the result was inactive.
Take `COc1c2occc2c(OC)c2c(=O)cc(C)oc12`: the outcome was inactive.
Regarding `C=CCN1C[C@H](C(=O)N(CCCN(C)C)C(=O)NCC)C[C@@H]2c3cccc4[nH]cc(c34)C[C@H]21`, the result was inactive.
For the molecule `N[C@@H](Cc1ccc(O)cc1)C(=O)O`, the viability change, negative = cytotoxic was -2.1% [at 13.2 µM].
Consider `CO[C@@]1(NC(=O)Cc2cccs2)C(=O)N2C(C(=O)O)=C(COC(N)=O)CS[C@@H]21`, for which the call was inactive.
Still for that read-out and setting: the same measure for `Cc1c(Cl)cccc1Cl`: “inactive”.
In the case of `CC(C)(C)NC[C@H](O)COc1cccc2c1CCCC2=O`, the outcome was inactive.
On to `C=C(C)C1CC=C(C)C(=O)C1` (centres undefined), for which the molecule was classed as inactive.
In the case of `CCCCOCC(C)O` (centres undefined), the result was inactive.
For the molecule `CC(C)C[C@@H]1[C@H](c2ccccc2)OC(=O)N1CCCN1CCCCCC1`, the outcome was inactive.
On the same count and under the same terms, the same measure for `CCC(=O)CC`: “inactive”; for `OC[C@H]1O[C@@H](O[C@@H]2[C@@H](CO)O[C@](O)(CO)[C@H]2O)[C@H](O)[C@@H](O)[C@H]1O`: “inactive”; for `CC1=NN(c2ccc(S(=O)(=O)O)cc2)C(=O)C1`: “inactive”.
On to `C=C(C)[C@@H]1CC=C(C)C(=O)C1`, for which the outcome was inactive.
`COc1nc(N)nc2nc[nH]c12`: the result was inactive.
With `CN(C)CCCO[C@@H]1[C@H]2OC(C)(C)O[C@H]2O[C@@H]1C(O)CO` (some centres undefined), the outcome was inactive.
For `CN(C)CC/C=C1/c2ccccc2COc2ccc(CC(=O)O)cc21`, the outcome was inactive.
For the molecule `CCCCCC/C=C/C(=O)OC`, the molecule was called inactive.
As for `Cc1ccc(C(=O)O)cc1[N+](=O)[O-]`, the call was inactive.
Still for that read-out and setting: the same measure for `CCCCOCCOC(=O)COc1ccc(Cl)cc1Cl`: “inactive”.
On the same count and under the same terms, the same measure for `OC1OCCOC1O` (centres undefined): “inactive”.
`CC(=O)OCC(=O)Nc1cc(C#N)cc(NC(=O)COC(C)=O)c1Cl`: the outcome was inactive.

(Values after PubChem BioAssay (Tox21).)
